# MKP-1 inh = blocks human MKP-1 phosphatase activity; hit rate 0.15% among 65,000; recombinant MKP-1, OMFP hydrolysis fluorescence; AID 374; inhibition, %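 (compounds tested at a single concentration somewhere between 10 and 100 µM)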;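 active means inhibition above about 50%, limit read from the data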
# Target sequence (P28562 whole entry, looked up): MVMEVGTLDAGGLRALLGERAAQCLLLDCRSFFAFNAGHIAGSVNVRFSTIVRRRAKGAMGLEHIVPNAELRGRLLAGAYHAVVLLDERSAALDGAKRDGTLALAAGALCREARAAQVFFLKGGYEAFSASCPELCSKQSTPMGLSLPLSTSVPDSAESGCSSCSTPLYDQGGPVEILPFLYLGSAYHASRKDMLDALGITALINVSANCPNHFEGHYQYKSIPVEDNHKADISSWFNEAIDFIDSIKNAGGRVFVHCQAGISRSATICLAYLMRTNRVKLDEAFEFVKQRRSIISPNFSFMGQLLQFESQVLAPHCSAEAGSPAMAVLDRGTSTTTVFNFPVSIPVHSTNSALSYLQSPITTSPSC
# HePTP inh = blocks human HePTP tyrosine phosphatase | P35236 | recombinant HePTP phosphatase activity, OD absorbance | inhibition, % at 20 µM | hit rate 0.64% among 110,000 | AID 521; in the data active means inhibition above about 50%
# TNAP act DEA = human TNAP activation, intermediate phosphate acceptor; activation factor at 20 µM; AID 813; 64,000 tested, under 10 active; purified TNAP, CDP-star luminescence, 100 mM DEA, 30 min; stronger effect = higher value; scale: 0 levamisole-inhibited, 1 vehicle-only enzyme; P05186;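 active means activation factor of at least 2 at 20 µM, relative to controls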
# Hsp90 block = displaces geldanamycin probe from tumor Hsp90; AID 429; hit rate 0.35% among 64,000; NCI-N417 lysate Hsp90, Cy3B-geldanamycin FP displacement; inhibition, % at 30 µM; P07900;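 active means inhibition above 50%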
# PLAP activator = activators of human placental alkaline phosphatase; P05187; purified PLAP enzyme, luminescent substrate read-out; stronger effect = higher value; activation fold at 20 µM; hit rate 1.2% among 96,000; AID 696; in the data active means activation fold above about 2
# Cdc25B block = inhibitors of human Cdc25B phosphatase | recombinant Cdc25B, OMFP fluorescence Ex485/Em525 | P30305 | hit rate 0.1% among 65,000 | AID 368 | inhibition, %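 (compounds tested at 10 µM final in the well)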; in the data active means inhibition above about 50%
# Hits are given with their value; 0 = inactive; - = not tested or not shown; ! = not active in a repeat. Only some compounds are listed: those with a hit (about 1.5% of all), similar ones and a draw of the others.
SMILES,MKP-1 inh,HePTP inh,TNAP act DEA,Hsp90 block,PLAP activator,Cdc25B block
Cc1cc2c(c(=O)n1CCCn1ccnc1)C(c1ccco1)C(C#N)=C(N)O2 (centres undefined),0,0,0,0,0,0
O=c1c2cc(N3CCOCC3)ccc2[nH]c(=S)n1Cc1cccc(Cl)c1,-,-,-,-,0,-
CCC1=Nc2cc(C(=O)NCCCOC)ccc2Sc2ccccc21,-,-,-,-,2,-
Cc1cc(Cl)c(S(=O)(=O)N2CCCC2)cc1OCC(=O)NC1CCCCC1,-,-,-,-,2,-
O=C(O)CCN1C(=O)/C(=C/c2cn(-c3ccccc3)nc2-c2cccc([N+](=O)[O-])c2)SC1=S,-,0,-,-,-,-
COC(=O)C1=C(N)Oc2cc(C)n(CCc3ccccc3)c(=O)c2C1c1cccnc1 (centres undefined),0,0,0,0,2,0
O=C(/C=C/c1ccco1)Nc1cc(Cl)ccc1Cl,-,55,-,-,-,-
COc1cccc2c1CC/C(=C\c1ccc(N(C)C)cc1)C2=O,-,0,-,-,-,-
CC1CN(C(=O)c2cc(-c3ccccc3)nc3ccccc23)CC(C)O1 (centres undefined),-,0,-,-,-,-
COC(=O)C1=CNC=C(C(=O)OC)C1c1ccc(C)cc1,-,0,-,-,-,-
CNc1nc(Nc2nc(C)cc(C)n2)nc(OCC(F)(F)F)n1,-,0,-,-,-,-
Cc1cc(C)nc(NC2=NCC(=O)N2c2cccc(Cl)c2)n1,0,0,0,0,2.1,0
O=C(N/C(=C\c1ccc(Br)cc1)C(=O)N1CCCCCC1)c1cccs1,-,0,-,-,-,-
C=C(Br)Cn1c(CCC)nc2ccccc21,0,101.6!,0,0,0,0
NS(=O)(=O)c1ccc(CCNC(=O)c2ccc(S(=O)(=O)N3CCCCC3)cc2)cc1,-,-,-,-,2,-
O=C(Nc1nc2ccccc2n1Cc1ccc(Cl)cc1)c1ccccc1,-,0,-,-,-,-
O=C(O)c1cc(-c2ccccn2)n[nH]1,0,0,0,0,2.5,0
CCOC(=O)CNS(=O)(=O)c1ccc(F)cc1,-,0,-,-,-,-
C=C(C)COc1ccc(-c2[nH]ncc2-c2ccccc2)c(O)c1,-,-,-,-,0,-
O=C(c1ccc2c(c1)OCO2)N1CCN(c2ccc(Cl)cc2)CC1,0,102.1!,0,0,0,0
O=C(c1ccccc1)c1ccccc1C(=O)N(C1CCCCC1)C1CCCCC1,-,0,-,-,-,-
O=[N+]([O-])c1cccc(CNC2CCCCC2)c1,-,0,-,-,-,-
CC1(C)Cc2c(sc(NC(=O)c3ccc(Br)o3)c2C#N)CO1,0,0,0,0,0,0
Cc1ccc(S(=O)(=O)N2CCN(S(C)(=O)=O)C2C(C)C)cc1 (centres undefined),-,96,-,-,-,-
CN1CCN(C(c2cccnc2)c2ccc3cccnc3c2O)CC1 (centres undefined),0,0,0,0,2.5,0
SMILES,MKP-1 inh,HePTP inh,TNAP act DEA,Hsp90 block,PLAP activator,Cdc25B block
Clc1cccc(N=Cc2ccncc2)c1,-,0,-,-,-,-
O=C(Nc1ccc(OC(F)(F)F)cc1)c1ccc([N+](=O)[O-])cc1Cl,-,0,-,-,-,-
O=[N+]([O-])c1cc(C(F)(F)F)cc([N+](=O)[O-])c1Nc1cccc(Cl)c1Cl,-,0,-,-,-,-
CCCOc1ccc(/C=N/NS(=O)(=O)c2ccc3ccccc3c2)cc1OC,-,103.4,-,-,-,-
COc1ccc(NCc2cc3cc(OC)ccc3[nH]c2=O)cc1,0,0,0,87.5,0,0
COc1ccc2nc(Nc3nc(C)c(CCC(C)C)c(=O)[nH]3)nc(C)c2c1,0,0,0,0,2.3,0
COc1ccc(-c2[nH]ncc2-c2cnn(-c3ccccc3)c2)c(O)c1,0,0,0,-,2,0
O=C1/C(=C/c2ccc(Br)o2)SC(=S)N1Cc1ccccc1,-,56.0,-,-,-,-
CC(C)Cn1c(N)c(C(=O)NCC2CCCO2)c2nc3ccccc3nc21 (centres undefined),0,0,0,0,2,0
O=C(c1cccc([N+](=O)[O-])c1)c1ccc2c(c1)C(=O)N(c1ccccc1C(=O)O)C2=O,-,0,-,-,-,-
Cc1nccn1S(=O)(=O)c1ccc2ccccc2c1,-,0,-,-,-,-
Cc1ccc(OCC(=O)Nc2ccc(-c3nc4ncccc4o3)cc2)c(C)c1,0,104!,0,0,0,0
O=C(Cc1ccccc1)Nc1ncc(Cc2ccc(Cl)c(Cl)c2)s1,-,0,-,-,-,-
COc1ccc(/C=C2\SC(=NCc3ccccc3)N(Cc3ccccc3)C2=O)cc1C(=O)O,-,0,-,-,-,-
Cc1onc(-c2ccccc2)c1C(=O)NCC(C)C,-,103,-,-,-,-
Cc1ccc2c(c1)NC(c1ccc(F)cc1)C1=C(CC(C)(C)CC1=O)N2 (centres undefined),-,0,-,-,-,-
O=C1/C(=C/c2ccc(I)o2)SC(=S)N1c1ccccc1,-,0,-,-,-,-
COc1ccccc1/C=N/NC(=O)CSc1nc(C)cc(C)n1,-,0,-,-,-,-
Cc1nc2ccc(S(=O)(=O)NC(C(=O)NCc3ccco3)C(C)C)cc2s1 (centres undefined),0,0,0,0,0,60
S=C(Nc1ccccn1)c1ccccn1,0,0,0,0,2.4,0
CCOc1ccc(C2/C(=C(\O)c3ccccc3)C(=O)C(=O)N2CCOC)cc1 (centres undefined),-,0,-,-,-,-
COc1ccc(Cl)cc1NC(=O)c1cc2nc(-c3ccccc3)cc(C)n2n1,-,103.3,-,-,-,-
O=C(O)C1CC(O)CN1C(=O)c1ccco1 (centres undefined),-,-,-,-,0,-
Cc1ccc2oc(-c3ccc(NC(=O)c4ccc(-c5ccc(Cl)cc5)o4)cc3O)nc2c1,-,93.7,-,-,-,-
COc1ccc(Cc2nc(-c3ccc(Br)cc3)no2)cc1,0,0,0,0,0,0
SMILES,MKP-1 inh,HePTP inh,TNAP act DEA,Hsp90 block,PLAP activator,Cdc25B block
CN(CC(=O)Nc1ccc(Cl)cc1)CC(=O)Nc1cc(Cl)ccc1C#N,0,0,0,0,2.5,0
Cc1ccc(C(=O)N2C(C)CCCC2C)cc1[N+](=O)[O-] (centres undefined),-,0,-,-,-,-
COc1c(Cl)ccc(Cl)c1C(=O)Nc1ccc(C)cc1,-,104.5,-,-,-,-
CCC1CCc2c(sc(NC(=O)Cc3ccccc3)c2C(=O)OC)C1 (centres undefined),-,0,-,-,-,-
Cc1ccc(C(O)c2nc3ccccc3n2C)cc1 (centres undefined),-,0,-,-,-,-
O=C(COC(=O)c1ccc2ccccc2c1)Nc1ncc(C(F)(F)F)cc1Cl,-,-,-,-,0,-
O=C(c1ncn[nH]1)N1CCN(c2nc(-c3ccccc3)cs2)CC1,0,0,0,0,2.6,0
NCCCCCc1nnc(SCC(=O)Nc2cccc(Cl)c2)o1,0,0,0,0,0,0
O=C(O)C1Nc2c(cccc2[N+](=O)[O-])C2C=CCC12 (centres undefined),-,103.5,-,-,-,-
Cc1c(NC(=O)c2cc3ccccc3o2)cccc1-c1nc2ncccc2o1,-,0,-,-,-,-
N#C/C(=C\c1ccc(-c2ccc(Cl)c(Cl)c2)o1)C(N)=O,-,0,-,-,-,-
O=C1NC(=O)/C(=C/c2ccc(-c3ccc(O)c(C(=O)O)c3)o2)S1,-,102,-,-,-,-
CCOc1ccc2nc(Nc3nc4c(c(=O)[nH]3)CCC4)nc(C)c2c1,0,0,0,0,-,0
COC(=O)c1cc(C(=O)c2ccc(Cl)cc2Cl)cn1C,-,-,-,-,0,-
Cn1cc(C(=O)c2ccc(Cl)cc2Cl)cc1C(=O)N/N=C(\N)COc1cccc(C(F)(F)F)c1,-,-,-,-,2,-
Cc1ccc(CN2CCN(C(=O)C3CCCO3)CC2)cc1 (centres undefined),0,0,0,0,0,0
N#C/C(C(=O)NCc1ccccc1)=C1\SC(CCO)C(=O)N1c1ccccc1 (centres undefined),0,0,0,0,-,84
